Compounds without any hit were thinned out: in the full panel of roughly 83,000, 20% have a hit.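 Single-concentration screen, 48 h exposure, 96-well plates. Endpoint: percent growth. Below 10 = active.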 Active and inactive are the calls of the source.
Test system: LOX IMVI melanoma
Assay: NCI-60 one-dose screen, 48 h (100 = growth as untreated, 0 = no growth, -100 = all killed)
Details: 10 µM
Procedure: Growth inhibition of the LOX IMVI human tumor cell line is measured as a screen for anti-cancer activity. Cells are grown in 96 well plates and exposed to the test compound for 48 hours. Compounds are tested at a single concentration, which is 10^-5 M for most compounds. The reported endpoint is percent growth (GI% or GIPRCNT), where numbers from 0 - 100% represent growth inhibition, and numbers from -100% - 0 represent cell death. For example, a value of 40 represents 60% growth inhibition. A value of 0 means no net growth occurred over the course of the experiment. A value of -40 indicates 40% of cells at the beginning of the experiment died by the end of the experiment. A value of -100 means all cells are dead at the end of the experiment.
NCI-60 Human Tumor Cell Lines Screen was performed using the standard one-dose NCI protocol, which is described in more detail at https://dtp.cancer.gov/discovery_development/nci-60/default.htm.
Compounds with GIPRCNT values below 10 were considered active. Activity score was based on GIPRCNT using the following formula: […]
Score is 0 for GIPRCNT values of 100 or above, 50 for GIPRCNT values of 0, and 100 for GIPRCNT values of -100.

Compound	growth
O=C(O)C(SC(C(=O)O)c1ccccc1)c1ccccc1 (stereo not given)	99.4% (inactive)
O=C1OCC2=C1C(c1cccc(Cl)c1)c1cc3c(cc1N2CCO)OCCO3 (stereo not given)	22.2% (inactive)
COc1ccc(Nc2cc(C)nc(NCCCNc3ccnc4cc(Cl)ccc34)n2)cc1	-80% (active)
CC(=O)O[C@]1(C)CC[C@H]2[C@H](CNCCc3ccc(Cl)cc3)C(=O)O[C@@H]2C2=C(C)C(=O)C[C@H]21	90.6% (inactive)
CCCC1(CC(=O)O)OCCc2c1[nH]c1ccccc21 (stereo not given)	108% (inactive)
COc1ccc(-c2nn(-c3cccc(NC(=O)Nc4ccccc4)c3)cc2-c2ccncc2)cc1Cl	29% (inactive)
CNc1ccc(CSc2ccc(C)cc2)cc1	92.1% (inactive)
Cc1ccc(NC(=O)Nc2nc3ccccc3s2)cc1NC(=O)Nc1nc2ccccc2s1	91.7% (inactive)
COC(=O)C(=C\c1ccc2c(c1)OCO2)/C(=C/c1ccc2c(c1)OCO2)C(=O)OC	90.8% (inactive)
NC(=O)CC1(c2ccccc2)CCCCC1	96.1% (inactive)
COc1ccc(S(=O)(=O)NCCCNc2nccc(-c3c(-c4ccc(F)cc4)nc4sccn34)n2)cc1	40.1% (inactive)
N#CCCN1C/C(=C/c2ccccc2)C(=O)/C(=C/c2ccccc2)C1	-65.5% (active)
N#CCCN1C/C(=C/c2ccc(Br)cc2)C(=O)/C(=C/c2ccc(Br)cc2)C1	-71.3% (active)
COc1cc(C)ccc1C(=O)c1ccc(C)cc1OC	31.5% (inactive)
N=C(N)c1ccc(-c2ccc(-c3ccco3)o2)cc1	56.9% (inactive)
Cc1ccc(C(=O)N2C/C(=C/c3ccccc3)C(=O)/C(=C/c3ccccc3)C2)cc1	-24.5% (active)
CCOC(=O)N1C/C(=C/c2ccc(F)cc2)C(=O)/C(=C/c2ccc(F)cc2)C1	-84.5% (active)
O=C(O)CN1C(=O)c2cccc3cccc(c23)C1=O	98.6% (inactive)
COc1cc(-c2cc(C(=O)N3CCN(C(=O)c4ccccc4NCc4ccco4)CC3)nc3cc(-c4ccccc4)nn23)cc(OC)c1OC	30% (inactive)
O=C1/C(=C/c2ccc(Cl)cc2)SC(=Nc2ccc(Cl)cc2)N1Cc1nc2ccccc2[nH]1	78% (inactive)

Compound	growth
Clc1ccc(/C=C2\CCCC3=C2N=C2SC=NN2C3c2ccc(Cl)cc2)cc1 (stereo not given)	55.1% (inactive)
O=C(Nc1ccncc1)C(=O)c1cn(S(=O)(=O)c2cc(Cl)cc(Cl)c2)c2ccccc12	48% (inactive)
COc1ccc(C2CC(c3ccc(N(C)C)cc3)=NN2c2ccc(S(N)(=O)=O)cc2)cc1 (stereo not given)	54.9% (inactive)
Cc1cc2c(C)c3cc(C)c(N)cc3nc2cc1N	4.46% (active)
Nc1ccc2c(c1)C1(CCC2)NC(=O)NC1=O (stereo not given)	97.7% (inactive)
COc1ccc(-c2nc3sc(-c4ccccc4)c(-c4ccccc4)n3c2/C=C/C(=O)c2ccccn2)cc1	90.5% (inactive)
Cc1ccc(NC(=O)Nc2cccnc2)cc1NC(=O)Nc1cccnc1	96.6% (inactive)
CCOC1(OCC)OC(c2ccccc2)=C(C#N)C(/C=C\c2ccccc2)C1(OCC)OCC (stereo not given)	79% (inactive)
COc1cc2c(cc1OCCCN1CCN(c3ncnc4ccccc34)CC1)N=CC1CCCN1C2=O (stereo not given)	-39.4% (active)
C=C(NC(=O)C(=C)NC(=O)c1csc(C2=NC3c4csc(n4)C4NC(=O)c5csc(n5)C(C(C)(O)C(C)O)NC(=O)C5CSC(=N5)/C(=C/C)NC(=O)C(C(C)O)NC(=O)c5csc(n5)C3(CC2)NC(=O)C(C)NC(=O)C(=C)NC(=O)C(=C)NC(=O)C(C(C)C)NC2C=Cc3c(C(C)O)cc(nc3C2O)C(=O)OC4C)n1)C(N)=O (stereo not given)	-52.7% (active)
CC/C(=C(/c1ccc(OCCN(C)C)cc1)c1ccc(OC(=O)CCC(=O)c2c(C)[nH]c(/C=C3\N=C(c4ccc[nH]4)C=C3OC)c2C)cc1)c1ccccc1	-45% (active)
NC(=S)N=Nc1c(O)c2ccccc2c2ccccc12	1.8% (active)
CC(=O)OCc1cc(-c2nc3ccccc3[nH]c2=O)nn1-c1ccc(Cl)cc1	102% (inactive)
O=C(O)c1ccc(P(=O)(O)O)c([N+](=O)[O-])c1	102% (inactive)
Clc1ccc(Sc2nc(NC3CC3)nc(Sc3ccc(Cl)cc3)n2)cc1	91.3% (inactive)
O=C(Nc1ccc(Cl)c([N+](=O)[O-])c1)Nc1nc2ccccc2s1	91.4% (inactive)
COc1ccc(C(=O)/C=C/c2cc(-c3cc(OC)c(OC)c(OC)c3)n[nH]2)cc1	-11.6% (active)
Nc1c(C(=O)Nc2ccccc2Cl)sc2nc3c(cc12)C(=O)CCC3	55% (inactive)
Clc1ccc2c(NCCCNc3nccc(Nc4ccc(Br)cc4)n3)ccnc2c1	-85.8% (active)
CCN(CC)CCOc1nc2ccccc2c2c1-c1ccc(OC)cc1C2=O	-47.2% (active)
